# Reference: PubChem BioAssay (NCATS)
# Results filed as inconclusive are left out. A number with no mark means an inactive call. Calls of active or inactive are those of the source. Calls come from the whole dose curve; as a rule, active = well fitted cell-killing curve with a large enough effect; inconclusive = small, poorly fitted or top-dose-only effect, or effect the other way; inactive = no such curve, though single readings can be large or run the other way.
# Legend:
# [1] = Quantitative High-Throughput drug screen in 47 multiple myeloma cell lines against the NCATS MIPE library collection: OPM1_PLB cell viability assay (AID 1918989); note: nearly all actives have a fitted effect of over 40% in size
# Method in brief: (§1)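 Inhibition of viability over 48 h was scored by ATP content (CellTiter-Glo) in 500-cell wells. Zero and full viability were defined by media-only and DMSO-only wells.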
# [2] = Quantitative High-Throughput drug screen in 47 multiple myeloma cell lines against the NCATS MIPE library collection: SKMM1_PLB cell viability assay (AID 1919863); settings: SKMM1 myeloma viability, CellTiter-Glo ATP, 48 h; viability: stronger effect = lower value; note: nearly all actives have a fitted effect of over 35% in size
# Method in brief: as §1
# [3] = Quantitative High-Throughput drug screen in 47 multiple myeloma cell lines against the NCATS MIPE library collection: U266_ATCC cell viability assay (AID 1919864); note: nearly all actives have a fitted effect of over 35% in size;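 for viability (% of DMSO control): 0% = media-only wells without cells and 100% = DMSO-only wells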
# Method in brief: as §1
# [4] = Quantitative High-Throughput drug screen in 47 multiple myeloma cell lines against the NCATS MIPE library collection: XG1_PLB cell viability assay (AID 1919866); note: nearly all actives have a fitted effect of over 35% in size
# Method in brief: as §1
# [5] = Quantitative High-Throughput drug screen in 47 multiple myeloma cell lines against the NCATS MIPE library collection: VP6_DJ cell viability assay (AID 1919867); note: nearly all actives have a fitted effect of over 40% in size
# Method in brief: as §1
# [6] = Quantitative High-Throughput drug screen in 47 multiple myeloma cell lines against the NCATS MIPE library collection: PE2_PLB cell viability assay (AID 1919869); note: nearly all actives have a fitted effect of over 35% in size
# Method in brief: as §1
# [7] = Quantitative High-Throughput drug screen in 47 multiple myeloma cell lines against the NCATS MIPE library collection: OCIMY5_PLB cell viability assay (AID 1918988); note: nearly all actives have a fitted effect of over 65% in size
# Method in brief: as §1
# [8] = Quantitative High-Throughput drug screen in 47 multiple myeloma cell lines against the NCATS MIPE library collection: XG6_PLB cell viability assay (AID 1919865); note: nearly all actives have a fitted effect of over 40% in size
# Method in brief: as §1
# [9] = Quantitative High-Throughput drug screen in 47 multiple myeloma cell lines against the NCATS MIPE library collection: UTMC2_PLB cell viability assay (AID 1919868); settings: CellTiter-Glo ATP luminescence, 48 h; viability (% of DMSO control): at 45.8 µM (top of the series); note: nearly all actives have a fitted effect of over 55% in size;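 for viability (% of DMSO control): 100% = DMSO-only wells and 0% = media-only wells without cells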
# Method in brief: as §1
# Potency is the fitted concentration of half-maximal effect.
smiles,measurement,setting,value
O=S(=O)(O)c1ccc2cc(N=Nc3cc(S(=O)(=O)O)c4cccnc4c3O)ccc2c1,Potency,[1],13.2 µM (active)
same,Potency,[2],18.7 µM (active)
same,Potency,[3],13.2 µM (active)
same,Potency,[4],5.9 µM (active)
same,Potency,[5],16.6 µM (active)
same,Potency,[6],3.32 µM (active)
COc1ccc(-c2nc3ccc(C4=NNC(=O)CC4C)cc3[nH]2)cc1 (configuration not stated),Potency,[7],inactive
same,Potency,[8],inactive
same,Potency,[4],inactive
same,Potency,[6],inactive
CCC(=O)OCC(=O)[C@@]1(OC(=O)CC)[C@@H](C)C[C@@H]2[C@H]3CCC4=CC(=O)C=C[C@]4(C)[C@@]3(F)[C@@H](O)C[C@@]21C,Potency,[1],14.8 µM (active)
same,viability,[2],97.1%
same,Potency,[3],inactive
same,Potency,[8],11.8 µM (active)
same,Potency,[5],11.8 µM (active)
COc1cc2nccc(Oc3ccc(NC(=O)Nc4ccc(F)cc4F)c(F)c3)c2cc1OC,Potency,[7],1.87 µM (active)
same,Potency,[3],11.8 µM (active)
same,Potency,[8],inactive
C[C@@H]1CCO[C@H]2Cn3cc(C(=O)NCc4ccc(F)cc4F)c(=O)c(O)c3C(=O)N12,Potency,[7],20.9 µM (active)
same,Potency,[2],26.4 µM (active)
CCC(=C(CC)c1ccc(O)cc1)c1ccc(O)cc1,Potency,[7],20.9 µM (active)
same,Potency,[2],14.8 µM (active)
same,Potency,[8],20.9 µM (active)
same,Potency,[4],14.8 µM (active)
same,Potency,[5],18.7 µM (active)
same,Potency,[6],18.7 µM (active)
O=C1CN2Cc3c(ccc(Cl)c3Cl)N=C2N1,Potency,[7],23.5 µM (active)
same,Potency,[1],13.2 µM (active)
same,Potency,[9],inactive
same,Potency,[6],20.9 µM (active)
Cc1ccc(C(=O)N(CCCN)[C@@H](c2oc3cc(Cl)ccc3c(=O)c2Cc2ccccc2)C(C)C)cc1,Potency,[7],inactive
same,Potency,[3],20.9 µM (active)
COc1ccc(CCN(C)CCCOc2ccc(S(=O)(=O)c3[nH]c4ccccc4c3C(C)C)cc2)cc1OC,Potency,[1],23.5 µM (active)
same,viability,[2],110%
same,Potency,[3],18.7 µM (active)
same,Potency,[8],26.4 µM (active)
same,Potency,[9],inactive
same,Potency,[6],18.7 µM (active)
CO[C@H]1/C=C\O[C@@]2(C)Oc3c(C)c(O)c4c(O)c(c5c(nc6cc(C)ccn65)c4c3C2=O)NC(=O)C(C)=CC=C[C@H](C)[C@H](O)[C@@H](C)[C@@H](O)[C@@H](C)[C@H](OC(C)=O)[C@H]1C,Potency,[7],16.6 µM (active)
same,Potency,[8],inactive
same,Potency,[4],inactive
N=C1SC(=Cc2ccc(-c3ccc4c(c3)C(=O)NC4=O)o2)C(=O)N1c1ccc(Br)cc1,Potency,[7],2.96 µM (active)
same,Potency,[2],3.32 µM (active)
same,Potency,[8],1.66 µM (active)
same,Potency,[6],2.09 µM (active)
CC1(C)[C@H]2CC[C@]3(C)[C@@H](C(=O)C=C4[C@@H]5C[C@@](C)(C(=O)O)CC[C@]5(C)CC[C@]43C)[C@@]2(C)CC[C@@H]1O,Potency,[1],inactive
same,Potency,[2],11.8 µM (active)
same,Potency,[3],inactive
same,Potency,[8],inactive
same,Potency,[4],inactive
same,Potency,[5],inactive
same,Potency,[9],inactive
same,Potency,[6],inactive
Clc1ccc(COC(Cn2ccnc2)c2ccc(Cl)cc2Cl)c(Cl)c1 (configuration not stated),Potency,[7],26.4 µM (active)
same,Potency,[1],18.7 µM (active)
same,Potency,[8],18.7 µM (active)
same,Potency,[5],18.7 µM (active)
COc1cc(Nc2nc3ccccc3nc2NS(=O)(=O)c2ccc(NC(=O)c3ccc(C)c(OC)c3)cc2)cc(OC)c1,Potency,[7],4.69 µM (active)
same,Potency,[2],10.5 µM (active)
same,Potency,[8],13.2 µM (active)
same,Potency,[4],13.2 µM (active)
same,Potency,[5],5.9 µM (active)
COc1cc2c(cc1OC)[C@@H]1Cc3ccc(OC)c(OC)c3CN1CC2,Potency,[7],5.9 µM (active)
same,Potency,[3],11.8 µM (active)
same,Potency,[8],inactive
same,Potency,[4],inactive
O=C(O)CCNc1cc(N2CCc3ccccc3CC2)nc(-c2ccccn2)n1,Potency,[1],5.26 µM (active)
same,Potency,[3],inactive
same,Potency,[8],inactive
same,Potency,[4],20.9 µM (active)
same,Potency,[6],inactive
Cc1cc(NC(=O)Nc2ccc(N(C)C)cc2)c2cc(F)cc(F)c2n1,Potency,[1],inactive
same,Potency,[3],inactive
same,Potency,[8],inactive
same,Potency,[4],3.32 µM (active)
same,Potency,[9],inactive
same,Potency,[6],inactive
N#CC(=C1Nc2ccccc2S1)c1ccnc(OCc2ccc(CN3CCOCC3)cc2)n1,Potency,[1],16.6 µM (active)
same,Potency,[3],5.26 µM (active)
same,Potency,[8],1.18 µM (active)
same,Potency,[4],1.18 µM (active)
same,Potency,[6],5.26 µM (active)
CCCCn1c(=O)n(Cc2ccccc2F)c(=O)c2[nH]c(Cc3ccc(NC(C)=O)cc3)nc21,Potency,[1],inactive
same,Potency,[3],18.7 µM (active)
same,Potency,[8],inactive
same,Potency,[5],inactive
same,Potency,[6],inactive
COc1cc(F)c(C(C)C)cc1-c1ccc(C(F)(F)F)cc1CN1C(=O)O[C@H](c2cc(C(F)(F)F)cc(C(F)(F)F)c2)[C@@H]1C,Potency,[1],inactive
same,Potency,[8],20.9 µM (active)
same,Potency,[4],26.4 µM (active)
CNC(=O)[C@H](CC1=CN=C2C=CCC=C12)NC(=O)[C@@H](CC(=O)NO)CC(C)C,Potency,[1],inactive
same,viability,[2],109%
same,Potency,[9],18.7 µM (active)
COC(=O)N1CCN(Cc2cccc(NC(=O)Nc3ccc(C)nc3)c2F)CC1,Potency,[1],inactive
same,Potency,[3],inactive
same,Potency,[8],inactive
same,Potency,[4],inactive
